Only some compounds are listed: those with a hit (about 4.1% of all), similar ones and a draw of the others.
PTK2B oligo ant: antagonists of Pyk2 self-association, primary screen, Q293 cells, FERM NanoBiT luminescence, HTS; Protein-tyrosine kinase 2-beta (Homo sapiens), Q14289; stronger effect = lower value; z-score (the deposit names both 25 µM and 10 µM); actives 0.83% (n = 99,000);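 active = Z-score of -3 or lower, scaled per plate to the spread of control and sample wells; inactive = z-score above -3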;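 also: negative z-score means lost luminescence so less FERM oligomerization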
Mac1 fbg enh: enhancers of CD11b/CD18 adhesion to fibrinogen, primary screen, K562 cells, luminescence; Integrin beta-2 (Homo sapiens) + Integrin alpha-M (Homo sapiens), P05107+P11215; ATPlite luminescence; activation, % at 10 µM; actives 0.07% (n = 93,000); AID 1499, 2009;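 active = 10 µM primary screen giving 50% or more activity, confirmed by 40% or more on retest at that dose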
Cav3 T inh: Cav3.2 calcium influx blockers – cell-based, Fluo-4 calcium fluorescence, FDSS, MLSMR library, primary screen | Voltage-dependent T-type calcium channel subunit alpha-1H (Homo sapiens), O95180 | Cav3.2-expressing cells; stronger effect = lower value | B-score at 10 µM | actives 4% (n = 100,000);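 active = single-dose well whose peak fluorescence ratio is a statistical outlier from its plate by either plate-standardised score or position-corrected B-score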
Target sequence (O95180 whole entry, looked up): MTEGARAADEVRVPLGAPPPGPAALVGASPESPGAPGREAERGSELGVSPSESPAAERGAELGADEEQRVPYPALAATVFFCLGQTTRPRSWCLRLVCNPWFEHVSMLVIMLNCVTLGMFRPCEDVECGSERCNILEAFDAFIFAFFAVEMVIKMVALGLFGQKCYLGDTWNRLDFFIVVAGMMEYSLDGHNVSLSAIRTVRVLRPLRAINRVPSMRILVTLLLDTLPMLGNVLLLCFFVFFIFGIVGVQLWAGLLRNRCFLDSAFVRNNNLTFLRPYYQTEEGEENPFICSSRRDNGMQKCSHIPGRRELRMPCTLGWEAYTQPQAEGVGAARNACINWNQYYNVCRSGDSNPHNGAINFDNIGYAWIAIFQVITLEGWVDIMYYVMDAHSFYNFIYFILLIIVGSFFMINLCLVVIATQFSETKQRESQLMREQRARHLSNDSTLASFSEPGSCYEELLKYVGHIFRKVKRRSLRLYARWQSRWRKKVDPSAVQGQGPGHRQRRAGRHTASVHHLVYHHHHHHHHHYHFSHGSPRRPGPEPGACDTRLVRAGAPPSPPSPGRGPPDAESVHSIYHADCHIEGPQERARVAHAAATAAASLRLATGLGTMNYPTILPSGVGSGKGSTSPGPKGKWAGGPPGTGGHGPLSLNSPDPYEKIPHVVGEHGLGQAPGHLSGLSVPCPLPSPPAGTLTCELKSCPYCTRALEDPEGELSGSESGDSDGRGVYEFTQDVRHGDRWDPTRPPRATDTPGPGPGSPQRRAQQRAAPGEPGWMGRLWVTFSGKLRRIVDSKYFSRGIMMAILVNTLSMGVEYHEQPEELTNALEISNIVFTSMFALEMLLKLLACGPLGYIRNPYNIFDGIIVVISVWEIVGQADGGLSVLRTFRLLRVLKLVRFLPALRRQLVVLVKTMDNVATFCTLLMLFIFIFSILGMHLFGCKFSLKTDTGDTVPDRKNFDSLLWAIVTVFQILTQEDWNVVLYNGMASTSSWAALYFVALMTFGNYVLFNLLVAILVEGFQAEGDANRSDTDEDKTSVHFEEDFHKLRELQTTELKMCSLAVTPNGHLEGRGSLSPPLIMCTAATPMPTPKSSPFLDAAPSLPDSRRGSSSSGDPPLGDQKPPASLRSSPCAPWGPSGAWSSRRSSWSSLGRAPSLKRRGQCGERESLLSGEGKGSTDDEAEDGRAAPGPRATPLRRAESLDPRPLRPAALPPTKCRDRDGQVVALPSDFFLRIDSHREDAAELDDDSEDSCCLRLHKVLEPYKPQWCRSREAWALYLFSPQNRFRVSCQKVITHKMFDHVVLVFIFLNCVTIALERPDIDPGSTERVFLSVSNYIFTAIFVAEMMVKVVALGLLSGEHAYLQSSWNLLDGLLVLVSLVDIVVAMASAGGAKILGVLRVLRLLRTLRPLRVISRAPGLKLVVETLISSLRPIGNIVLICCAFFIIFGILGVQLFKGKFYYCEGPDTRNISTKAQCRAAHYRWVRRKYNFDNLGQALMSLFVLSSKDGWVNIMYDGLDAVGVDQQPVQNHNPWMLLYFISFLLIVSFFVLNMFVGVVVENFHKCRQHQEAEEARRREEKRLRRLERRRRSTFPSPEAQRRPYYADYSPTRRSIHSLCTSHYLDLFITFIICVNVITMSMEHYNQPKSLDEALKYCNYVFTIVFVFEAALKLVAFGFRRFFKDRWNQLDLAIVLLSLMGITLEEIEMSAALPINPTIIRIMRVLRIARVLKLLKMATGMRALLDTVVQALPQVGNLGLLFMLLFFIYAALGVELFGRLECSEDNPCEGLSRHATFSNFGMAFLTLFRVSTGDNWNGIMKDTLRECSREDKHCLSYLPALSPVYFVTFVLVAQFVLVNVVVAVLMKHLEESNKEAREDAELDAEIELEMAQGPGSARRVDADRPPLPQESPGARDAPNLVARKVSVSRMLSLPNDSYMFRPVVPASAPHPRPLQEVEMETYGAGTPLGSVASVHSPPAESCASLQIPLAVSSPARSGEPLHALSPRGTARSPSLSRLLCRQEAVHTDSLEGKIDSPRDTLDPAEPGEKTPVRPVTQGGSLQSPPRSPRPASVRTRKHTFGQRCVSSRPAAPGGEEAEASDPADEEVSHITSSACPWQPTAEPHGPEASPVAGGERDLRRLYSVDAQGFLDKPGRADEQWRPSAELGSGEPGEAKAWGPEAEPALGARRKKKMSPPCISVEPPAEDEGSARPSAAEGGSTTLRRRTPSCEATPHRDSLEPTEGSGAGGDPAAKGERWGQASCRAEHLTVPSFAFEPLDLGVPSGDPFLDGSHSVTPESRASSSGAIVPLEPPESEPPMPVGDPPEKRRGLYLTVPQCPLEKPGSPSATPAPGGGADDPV
MRP reversal: reversal of MRP1-mediated doxorubicin resistance, primary screen, H69AR cells, doxorubicin co-treatment | H69AR cells + 2 uM doxorubicin, CellTiter-Glo, 72 h | differential viability (reversal), % at 10 µM | actives 0.04% (n = 85,000) | AID 602, 2007;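 active = viability drop by adding the cancer drug above about 55%, with treated viability meeting a 40% cutoff, limit read from the data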;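 also: viability without doxorubicin minus viability with 2 µM doxorubicin for each compound; larger differential means the compound sensitizes cells more to doxorubicin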
MRP1 act: H69AR viability gain despite doxorubicin, primary screen, MRP-1 activator project, H69AR cells, CellTiter-Glo. viability rescue. viability increase, % at 10 µM. actives 0.61% (n = 140,000). AID 799, 2007;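 active = viability gain under doxorubicin at or above a set limit, the compound median plus 3 SD, cut at about 4.7% in these data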;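 also: MRP-1 overexpressing cells given doxorubicin 25 µM after compound pretreatment; 18-22 h compound pretreatment then 72 h with doxorubicin before readout; 0% = doxorubicin-only wells and 100% = vehicle-treated cells without doxorubicin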
Mac1 fbg inh: inhibitors of CD11b/CD18 adhesion to fibrinogen, primary screen, K562 cells, luminescence; inhibition, % at 10 µM; ATPlite luminescence; Mn2+ added to activate the integrin; actives 0.54% (n = 93,000); AID 1497, 2009;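 active = primary inhibition of 50% or more at 10 µM, then 40% or more on retest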
The depositor's hits bear a star.

CCC1(C)CC(CCNS(=O)(=O)c2ccc(C)cc2)(c2ccc(C)cc2)CCO1 (stereo unspecified) was read as PTK2B oligo ant -0.89, Cav3 T inh -5.3* and MRP1 act -6.
Cc1cccc2c1CC(C)(C)N/C2=C\C(N)=O was read as MRP1 act -1.
For N#CCSc1nc(Nc2ccc3c(c2)OCO3)c2ccccc2n1 the results were PTK2B oligo ant -4.2*, Mac1 fbg enh -2, Cav3 T inh 0.97, MRP reversal -25, MRP1 act 0 and Mac1 fbg inh -6.
`O=C(CSc1nnnn1C1CCCCC1)N1c2ccccc2Sc2ccccc21` gave PTK2B oligo ant -1.8, Mac1 fbg enh -1, Cav3 T inh -6*, MRP reversal 2, MRP1 act 2 and Mac1 fbg inh 17.
For COC(=O)c1cccc(C(=O)Nc2ccc(C)cc2Br)n1 the results were PTK2B oligo ant -0.67, Mac1 fbg enh -4, MRP reversal -9, MRP1 act -4 and Mac1 fbg inh -6.
O=C(Nc1nc2ccccc2s1)C1CC(=O)N(c2ccc(F)cc2)C1 (stereo unspecified) was read as PTK2B oligo ant 0.44, Mac1 fbg enh -1, Cav3 T inh -4.6*, MRP reversal -24, MRP1 act -2 and Mac1 fbg inh 7.
Screening O/N=C1/CCCCc2sccc21 returned PTK2B oligo ant -0.27, Mac1 fbg enh -1, Cav3 T inh 0.13, MRP reversal -10, MRP1 act -1 and Mac1 fbg inh 22.
CCOc1ccc2nc(SCC#N)c(C#N)cc2c1 was read as PTK2B oligo ant 0.01, Mac1 fbg enh -4, Cav3 T inh 0.52, MRP reversal -9, MRP1 act 5.0* and Mac1 fbg inh -18.
Screening N#Cc1cccc(NC(=O)C2SC(=Nc3ccccc3)C(C(=O)N3CCOCC3)=C2N)c1 (stereo unspecified) returned MRP1 act 1.
`CN(Cc1cc2ccccc2[nH]c1=O)C(=O)C1CCCCC1` gave PTK2B oligo ant 0.62, Mac1 fbg enh -6, Cav3 T inh 0.61, MRP reversal -1, MRP1 act 0 and Mac1 fbg inh -2.
Screening COC(=O)C1C(=O)c2c([nH]c(C(=O)OC3CCCCC3)c2C)CC1C (stereo unspecified) returned Mac1 fbg enh 0, Cav3 T inh -0.034, MRP reversal 2, MRP1 act 5.2* and Mac1 fbg inh 6.
Screening Cn1cc(Br)c(C(=O)NNC(=O)c2cccc(Br)c2)n1 returned PTK2B oligo ant -0.01 and MRP1 act -4.
Screening Cc1ccc(OCCN2CCN(c3ncnc4sc(C)c(C)c34)CC2)cc1 returned PTK2B oligo ant -0.24, Mac1 fbg enh -8, Cav3 T inh -3.6*, MRP reversal -2, MRP1 act 0 and Mac1 fbg inh 97*.
Screening COc1ccc(C2Oc3ccccc3C3=C2C(c2cccs2)n2ncnc2N3)cc1 (stereo unspecified) returned PTK2B oligo ant -3.7*, Mac1 fbg enh 8, Cav3 T inh -7.1*, MRP reversal -57, MRP1 act -2 and Mac1 fbg inh 10.
Screening CC(C(=O)N=c1sc2ccccc2n1C)N1C(=O)C2CC=CCC2C1=O (stereo unspecified) returned PTK2B oligo ant -0.69, Mac1 fbg enh 2, Cav3 T inh 1.4, MRP reversal -13, MRP1 act -1 and Mac1 fbg inh 14.
Screening CC1CCN(C(=O)CCCOc2cc(=O)n(C)c3ccccc23)CC1 returned PTK2B oligo ant -0.79, Mac1 fbg enh -2, Cav3 T inh -0.063, MRP1 act 0 and Mac1 fbg inh -25.
Screening Cc1ccc(C(=O)NNC(=O)CCC(=O)Nc2cccc(Cl)c2C)cc1 returned MRP1 act 2.
CC(c1ccco1)N(C(=O)c1ccc(Cl)s1)c1ccccn1 (stereo unspecified) was read as Mac1 fbg enh -5, Cav3 T inh 0.1, MRP reversal 15 and Mac1 fbg inh -5.
`COc1ccc(-c2coc3cc4oc(=O)cc(-c5ccccc5)c4cc23)cc1F` gave PTK2B oligo ant -0.72, Mac1 fbg enh 62, MRP1 act -6 and Mac1 fbg inh 19.
`Clc1ccc(-c2nc3cnccn3c2NC2CCCC2)cc1` gave PTK2B oligo ant 0.43, Mac1 fbg enh 5, Cav3 T inh -5*, MRP1 act -2 and Mac1 fbg inh -6.
Screening CC1CCCCC1NC(=O)c1ccc(N2CCCC2=O)cc1 (stereo unspecified) returned PTK2B oligo ant 0.41, Mac1 fbg enh 4, Cav3 T inh -5.1*, MRP reversal 14, MRP1 act 0 and Mac1 fbg inh -10.
Screening Cc1cc(C(F)(F)F)nc(SCC(=O)NC2CC3CCC2C3)n1 (stereo unspecified) returned PTK2B oligo ant -0.02, Mac1 fbg enh -1, Cav3 T inh -1.1, MRP reversal 35, MRP1 act 0 and Mac1 fbg inh -21.
`O=C(Cc1cccc2ccccc12)N1CCCc2ccccc21` gave PTK2B oligo ant -1.4, Cav3 T inh -4.5*, MRP reversal 19 and MRP1 act -4.
N#CCCN1CCN(S(=O)(=O)c2ccc(S(=O)(=O)NCC3CCCO3)cc2)CC1 (stereo unspecified) was read as Mac1 fbg enh -2, Cav3 T inh 1.4, MRP reversal 9, MRP1 act 0 and Mac1 fbg inh -21.
For O=C(/C=C/c1ccccc1)N/C(=C/c1ccccc1)C(=O)N1CCCCC1 the results were PTK2B oligo ant -0.89, Mac1 fbg enh -5, Cav3 T inh -5.6*, MRP1 act -1 and Mac1 fbg inh 21.
For CCCN(CC(=O)c1cc(C)n(C)c1C)S(=O)(=O)c1cccc(C(F)(F)F)c1 the results were PTK2B oligo ant 0.03, Mac1 fbg enh -3, Cav3 T inh -4.4*, MRP1 act -4 and Mac1 fbg inh -13.
COc1cc(/C=N/NC(=S)Nc2cccc(C(=O)O)c2)cc(OC)c1OC was read as Mac1 fbg enh 1, MRP1 act 4.8* and Mac1 fbg inh -19.
For Cc1oc(-c2ccc(Cl)cc2)nc1CN1CCCC(C(=O)N2CCN(C(=O)c3ccco3)CC2)C1 (stereo unspecified) the results were Mac1 fbg enh -5, Cav3 T inh 0.82, MRP reversal 1, MRP1 act -2 and Mac1 fbg inh 64*.
